In article PMC8769072, “Proteome‐scale mapping of binding sites in the unstructured regions of the human proteome” (Molecular Systems Biology, 2022):

Sequence of AP2B1 700-937, P63010 (P63010 700-937): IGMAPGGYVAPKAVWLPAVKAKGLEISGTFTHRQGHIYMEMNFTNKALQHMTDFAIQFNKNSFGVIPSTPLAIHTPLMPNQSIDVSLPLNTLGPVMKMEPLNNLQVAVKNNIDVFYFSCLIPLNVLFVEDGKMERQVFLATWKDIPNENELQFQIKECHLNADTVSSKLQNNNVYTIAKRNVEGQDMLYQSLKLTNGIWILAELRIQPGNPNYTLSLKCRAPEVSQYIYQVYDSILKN
Sequence of ANKRA2 142-313, Q9H9E1 (Q9H9E1 142-313): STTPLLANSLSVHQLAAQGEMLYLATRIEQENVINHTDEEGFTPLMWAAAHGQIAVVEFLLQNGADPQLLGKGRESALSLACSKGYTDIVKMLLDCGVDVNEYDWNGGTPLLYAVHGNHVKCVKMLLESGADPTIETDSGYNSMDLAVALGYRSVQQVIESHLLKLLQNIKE

B1: ANKS3, Q6ZW76 (peptide)
chain: QASLQAMSLPELSGAL
With B1 the “selected by phage display” value (ANKRA2 142-313, Q9H9E1) was “confidence 2 (active)”.

B2: OTP, Q5XKR4 (peptide)
chain: PGTLLPTPGLPQFPSA
With B2 the “selected by phage display” value (ANKRA2 142-313, Q9H9E1) was “confidence 2 (active)”.

B3: FOXP3, Q9BZS1 (peptide)
chain: MPPSQLQLPTLPLVMV
For B3, the “selected by phage display” value (ANKRA2 142-313, Q9H9E1) was “confidence 2 (active)”.

B4: C16orf46, Q6P387 (peptide)
chain: VFPRPVLPSLTVSRVI
With B4 the “selected by phage display” value (ANKRA2 142-313, Q9H9E1) was “confidence 4 (active)”.

B5: TSHZ3, Q63HK5 (peptide)
chain: AAKPSLPALDPMSMLF
B5 was tested, and the “selected by phage display” value (ANKRA2 142-313, Q9H9E1) was “confidence 3 (active)”.

B6: EFNA3, P52797 (peptide)
chain: EKPVPTLPQFTMGPNV
For B6, the “selected by phage display” value (ANKRA2 142-313, Q9H9E1) was “confidence 3 (active)”.

B7: NTM-AS1, Q6ZSK4 (peptide)
chain: DSALSLPPLSLPHPHP
With B7 the “selected by phage display” value (ANKRA2 142-313, Q9H9E1) was “confidence 3 (active)”.

B8: NOBOX, O60393 (peptide)
chain: PQPKLPYLPTFPFSMP
B8 was tested, and the “selected by phage display” value (ANKRA2 142-313, Q9H9E1) was “confidence 2 (active)”.

B9: SERTAD4-AS1, Q5TG53 (peptide)
chain: MSARPSLPPLPAKPAG
In the case of B9, the “selected by phage display” value (ANKRA2 142-313, Q9H9E1) is reported as “confidence 2 (active)”.

B10: NUP153, P49790 (peptide)
chain: EEEMEVPVLPKISLPI
With B10 the “selected by phage display” value (ANKRA2 142-313, Q9H9E1) was “confidence 2 (active)”.

B11: Q5PR19 (peptide)
chain: NLRLPSLDEQVIPARL
B11 was tested, and the “selected by phage display” value (ANKRA2 142-313, Q9H9E1) was “confidence 2 (active)”.

B12: HDAC5, Q9UQL6 (peptide)
chain: YTSPSLPNISLGLQAT
B12 was tested, and the “selected by phage display” value (ANKRA2 142-313, Q9H9E1) was “confidence 4 (active)”.

B13: ZNF362, Q5T0B9 (peptide)
chain: AESSQAVMSLPKLQQV
With B13 the “selected by phage display” value (ANKRA2 142-313, Q9H9E1) was “confidence 4 (active)”.

B14: PRX, Q9BXM0 (peptide)
chain: VELPALPSLPTLPTLP
For B14, the “selected by phage display” value (ANKRA2 142-313, Q9H9E1) was “confidence 2 (active)”.

B15: GORASP2, Q9H8Y8 (peptide)
chain: LPNLPNLNLNLPAPHI
B15 was tested, and the “selected by phage display” value (ANKRA2 142-313, Q9H9E1) was “confidence 2 (active)”.

B16: SALL1, Q9NSC2 (peptide)
chain: VGLPLPPTLPSLIPFI
For B16, the “selected by phage display” value (ANKRA2 142-313, Q9H9E1) was “confidence 2 (active)”.

B17: KIAA0586, Q9BVV6 (peptide)
chain: SMLKLPDLPQNSVKLQ
In the case of B17, the “selected by phage display” value (ANKRA2 142-313, Q9H9E1) is reported as “confidence 3 (active)”.

B18: ZNF513, Q8N8E2 (peptide)
chain: ALLLPDLSLHVPPGGA
B18 was tested, and the “selected by phage display” value (ANKRA2 142-313, Q9H9E1) was “confidence 2 (active)”.

B19: FIP1L1, Q6UN15 (peptide)
chain: EWLYGGPWDVHVHSDL
For B19, the “selected by phage display” value (AP2B1 700-937, P63010) was “confidence 2 (active)”.

B20: KMT2A, Q03164 (peptide)
chain: AEPFSSSSPTPLFPWF
In the case of B20, the “selected by phage display” value (AP2B1 700-937, P63010) is reported as “confidence 2 (active)”.

B21: PHF7, Q9BWX1 (peptide)
chain: NPGLSWTDWPEPSLLE
With B21 the “selected by phage display” value (AP2B1 700-937, P63010) was “confidence 3 (active)”.

B22: SPAG5, Q96R06 (peptide)
chain: TESWMSPLAWLEKGVN
With B22 the “selected by phage display” value (AP2B1 700-937, P63010) was “confidence 2 (active)”.

B23: F8A3, P23610 (peptide)
chain: SWEAFDSHGQESSGQL
For B23, the “selected by phage display” value (AP2B1 700-937, P63010) was “confidence 2 (active)”.

B24: SCYL1, Q96KG9 (peptide)
chain: MGGAAASWAGWAVTGV
B24 was tested, and the “selected by phage display” value (AP2B1 700-937, P63010) was “confidence 3 (active)”.

B25: EPS15, P42566 (peptide)
chain: ESFGGGFADFSTLSKV
For B25, the “selected by phage display” value (AP2B1 700-937, P63010) was “confidence 3 (active)”.

B26: NDUFB8, O95169 (peptide)
chain: HERDPWYSWDQPGLRL
B26 was tested, and the “selected by phage display” value (AP2B1 700-937, P63010) was “confidence 3 (active)”.

B27: ZNF831, Q5JPB2 (peptide)
chain: PWVPNWELGEPPGNAP
With B27 the “selected by phage display” value (AP2B1 700-937, P63010) was “confidence 3 (active)”.

B28: OBSCN, Q5VST9 (peptide)
chain: EATEEGWASFSAELSH
With B28 the “selected by phage display” value (AP2B1 700-937, P63010) was “confidence 4 (active)”.

B29: DZIP1, Q86YF9 (peptide)
chain: NSISEPKGNPLAWQAF
For B29, the “selected by phage display” value (AP2B1 700-937, P63010) was “confidence 3 (active)”.

B30: KRR1, Q13601 (peptide)
chain: ELLTVPDGWKEPAFSK
For B30, the “selected by phage display” value (AP2B1 700-937, P63010) was “confidence 3 (active)”.

B31: ELP2, Q6IA86 (peptide)
chain: RGVEWAAFGRDLFLAS
With B31 the “selected by phage display” value (AP2B1 700-937, P63010) was “confidence 3 (active)”.

B32: SLCO4A1, Q96BD0 (peptide)
chain: VAAGWWAFAPPALQVL
With B32 the “selected by phage display” value (AP2B1 700-937, P63010) was “confidence 2 (active)”.

B33: C12orf71, A8MTZ7 (peptide)
chain: TQAQAALNFGWAFSWL
With B33 the “selected by phage display” value (AP2B1 700-937, P63010) was “confidence 2 (active)”.

B34: TSPOAP1, O95153 (peptide)
chain: DPGAMEPWALPTWHSW
B34 was tested, and the “selected by phage display” value (AP2B1 700-937, P63010) was “confidence 2 (active)”.

B35: BBS5, Q8N3I7 (peptide)
chain: DSDGHTDAFVAYFADG
B35 was tested, and the “selected by phage display” value (AP2B1 700-937, P63010) was “confidence 2 (active)”.

B36: AGFG1, P52594 (peptide)
chain: SANADFANFDAFGQSS
B36 was tested, and the “selected by phage display” value (AP2B1 700-937, P63010) was “confidence 3 (active)”.

B37: SLC32A1, Q9H598 (peptide)
chain: ITAWEAGWNVTNAIQG
With B37 the “selected by phage display” value (AP2B1 700-937, P63010) was “confidence 3 (active)”.

B38: NTHL1, P78549 (peptide)
chain: VPVWEPQDWQQQLVNI
In the case of B38, the “selected by phage display” value (AP2B1 700-937, P63010) is reported as “confidence 3 (active)”.

B39: ITSN1, Q15811 (peptide)
chain: EPSTTPNNWADFSSTW
For B39, the “selected by phage display” value (AP2B1 700-937, P63010) was “confidence 4 (active)”.

B40: ZNF532, Q9HCE3 (peptide)
chain: WTAWEADALFMQRDVY
For B40, the “selected by phage display” value (AP2B1 700-937, P63010) was “confidence 3 (active)”.

B41: AFTPH, Q6ULP2 (peptide)
chain: SWAAFGDQQATESHHR
For B41, the “selected by phage display” value (AP2B1 700-937, P63010) was “confidence 3 (active)”.

B42: CGNL1, Q0VF96 (peptide)
chain: PWTAFPKPSNSQPTSP
B42 was tested, and the “selected by phage display” value (AP2B1 700-937, P63010) was “confidence 3 (active)”.

B43: ANKRD11, Q6UB99 (peptide)
chain: LSHLGQVEPVPWADAF
For B43, the “selected by phage display” value (AP2B1 700-937, P63010) was “confidence 2 (active)”.

B44: SPATA31E1, Q6ZUB1 (peptide)
chain: APPFPQSTFTPWASWV
For B44, the “selected by phage display” value (AP2B1 700-937, P63010) was “confidence 3 (active)”.

B45: INPPL1, O15357 (peptide)
chain: SQEDWTTFTHDRIRQL
B45 was tested, and the “selected by phage display” value (AP2B1 700-937, P63010) was “confidence 2 (active)”.

B46: TSPO2, Q5TGU0 (peptide)
chain: MSGWAEGPRMLSWAPF
With B46 the “selected by phage display” value (AP2B1 700-937, P63010) was “confidence 3 (active)”.

B47: ZNF786, Q8N393 (peptide)
chain: WDVPAWESTQHPWPVA
B47 was tested, and the “selected by phage display” value (AP2B1 700-937, P63010) was “confidence 4 (active)”.

B48: Q96NJ1 (peptide)
chain: WPASWGFPDASSTVPS
In the case of B48, the “selected by phage display” value (AP2B1 700-937, P63010) is reported as “confidence 2 (active)”.

B49: GPR179, Q6PRD1 (peptide)
chain: PEWEVAAPWGSVGPGA
For B49, the “selected by phage display” value (AP2B1 700-937, P63010) was “confidence 2 (active)”.

B50: ARNTL, O00327 (peptide)
chain: AGLGGPVDFSDLPWPL
With B50 the “selected by phage display” value (AP2B1 700-937, P63010) was “confidence 2 (active)”.

B51: HTATSF1, O43719 (peptide)
chain: EERLRGWEAFLNAPEA
In the case of B51, the “selected by phage display” value (AP2B1 700-937, P63010) is reported as “confidence 2 (active)”.

B52: RHBDD3, Q9Y3P4 (peptide)
chain: WSHWEDSALPPPSLRP
For B52, the “selected by phage display” value (AP2B1 700-937, P63010) was “confidence 3 (active)”.

B53: DBNL, Q9UJU6 (peptide)
chain: EKSPTDWALFTYEGNS
With B53 the “selected by phage display” value (AP2B1 700-937, P63010) was “confidence 2 (active)”.

B54: TNRC6A, Q8NDV7 (peptide)
chain: WGEPWGEPSTPATTVD
In the case of B54, the “selected by phage display” value (AP2B1 700-937, P63010) is reported as “confidence 2 (active)”.

B55: TEX13C, A0A0J9YWL9 (peptide)
chain: ASSPVNWAAPWANAMN
B55 was tested, and the “selected by phage display” value (AP2B1 700-937, P63010) was “confidence 3 (active)”.

B56: SLC9A2, Q9UBY0 (peptide)
chain: TVGKNHEWNWAFVAFT
B56 was tested, and the “selected by phage display” value (AP2B1 700-937, P63010) was “confidence 2 (active)”.

B57: REPS1, Q96D71 (peptide)
chain: NFADFSQFEVFAASNV
For B57, the “selected by phage display” value (AP2B1 700-937, P63010) was “confidence 3 (active)”.

B58: FRMPD1, Q5SYB0 (peptide)
chain: TGQDIAPRDSPEWVAF
With B58 the “selected by phage display” value (AP2B1 700-937, P63010) was “confidence 3 (active)”.

B59: DZIP1, Q86YF9 (peptide)
chain: WQAFESQPAAPAVPMN
For B59, the “selected by phage display” value (AP2B1 700-937, P63010) was “confidence 2 (active)”.

B60: GNAS, P84996 (peptide)
chain: LNSPAWEASGLHWSSL
B60 was tested, and the “selected by phage display” value (AP2B1 700-937, P63010) was “confidence 3 (active)”.

B61: ZNF292, O60281 (peptide)
chain: FDWSSFKPMGFEVSFL
In the case of B61, the “selected by phage display” value (AP2B1 700-937, P63010) is reported as “confidence 2 (active)”.

B62: SLC35F4, A4IF30 (peptide)
chain: FTKVEHWSSFAALPWG
For B62, the “selected by phage display” value (AP2B1 700-937, P63010) was “confidence 2 (active)”.
